Data from PubChem BioAssay (EPA / NIEHS).
Inconclusive results are not listed. Activity calls are given as the source filed them. How the source made its calls: active means hit-call score of the fitted dose curve at least 0.9, where 1 is the maximum; inconclusive means response in the unintended direction; inactive means score below 0.9.

What follows are compounds tested against Androgen receptor (Homo sapiens) (UniProt P10275) (assay: ATG_AR_TRANS: Attagene TRANS-FACTORIAL HepG2 Assay for human Androgen Receptor (AR) (AID 2282973)). Conditions: HepG2 Attagene TRANS-FACTORIAL AR reporter transcription.
Procedure, shortened: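 Readout is reporter transcript abundance, quantified by fluorescent RT-PCR products separated on capillary electrophoresis. Human HepG2 liver cells carried transiently transfected NR-Gal4 chimera plus GAL4-UAS reporter constructs and were dosed for 24 h; activity scored upward versus DMSO.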

Sequence of Androgen receptor (Homo sapiens) (P10275 whole entry, looked up, the tested form may be a part): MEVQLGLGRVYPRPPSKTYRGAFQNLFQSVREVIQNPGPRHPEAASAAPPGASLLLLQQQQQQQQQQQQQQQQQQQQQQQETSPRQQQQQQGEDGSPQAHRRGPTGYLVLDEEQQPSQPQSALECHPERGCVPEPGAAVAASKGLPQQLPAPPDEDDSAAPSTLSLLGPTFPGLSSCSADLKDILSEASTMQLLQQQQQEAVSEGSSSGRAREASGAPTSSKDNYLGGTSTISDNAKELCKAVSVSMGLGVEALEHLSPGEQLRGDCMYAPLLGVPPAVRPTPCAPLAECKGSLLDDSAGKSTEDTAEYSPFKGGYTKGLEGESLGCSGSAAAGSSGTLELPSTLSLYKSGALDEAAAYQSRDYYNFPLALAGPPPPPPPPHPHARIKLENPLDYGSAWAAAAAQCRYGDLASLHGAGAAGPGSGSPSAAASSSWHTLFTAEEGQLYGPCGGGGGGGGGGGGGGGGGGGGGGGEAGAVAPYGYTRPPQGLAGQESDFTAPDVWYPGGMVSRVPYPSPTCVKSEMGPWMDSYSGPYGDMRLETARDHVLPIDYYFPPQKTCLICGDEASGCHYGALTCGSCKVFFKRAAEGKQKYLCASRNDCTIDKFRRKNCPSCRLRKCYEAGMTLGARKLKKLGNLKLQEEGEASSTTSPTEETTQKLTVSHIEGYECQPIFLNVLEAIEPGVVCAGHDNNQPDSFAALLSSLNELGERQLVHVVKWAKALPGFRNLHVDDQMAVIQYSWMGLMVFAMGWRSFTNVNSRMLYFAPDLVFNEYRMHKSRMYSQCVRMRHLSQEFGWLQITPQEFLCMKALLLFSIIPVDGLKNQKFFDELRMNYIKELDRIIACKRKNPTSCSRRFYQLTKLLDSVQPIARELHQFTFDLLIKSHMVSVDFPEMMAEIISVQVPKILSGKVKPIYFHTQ

| SMILES | outcome |
| --- | --- |
| CC(C)CCOCc1ccccc1 | inactive |
| CCOc1nc(F)cc2nc(S(=O)(=O)Nc3c(Cl)cccc3C(=O)OC)nn12 | inactive |
| O=C(O)CCCCCCCCCC(=O)O | inactive |
| Cc1ccc(O)cn1 | inactive |
| C[Si]1(C)O[Si](C)(C)O[Si](C)(C)O1 | inactive |
| CC(=O)c1ccc[nH]1 | inactive |
| CCCCCCCCCCCC[N+](C)(C)Cc1ccccc1 | inactive |
| COc1nccnc1CC(C)C | inactive |
| O=C1CC2CC1C1CCCC21 (stereo not given) | inactive |
| O=C(OC(=O)C(F)(F)C(F)(F)F)C(F)(F)C(F)(F)F | inactive |
| CCCCCCCCCCCCC[N+](C)(C)Cc1ccccc1 | inactive |
| COc1ccc(C(=O)c2ccccc2)c(O)c1 | inactive |
| CC=CC(=O)OCC(C)C | inactive |
| O=C1CCCCCCCCCCCC(=O)OCCO1 | inactive |
| O=C(NO)c1ccccc1 | inactive |
| OCc1c[nH]c2ccccc12 | inactive |
| COCC1CCC(CO)CC1 (stereo not given) | inactive |
| O=S(=O)(O)c1ccc(Nc2nc(Nc3ccc(C=Cc4ccc(Nc5nc(Nc6ccc(S(=O)(=O)O)cc6)nc(N(CCO)CCO)n5)cc4S(=O)(=O)O)c(S(=O)(=O)O)c3)nc(N(CCO)CCO)n2)cc1 | inactive |
| CCc1cccc(C)c1N(C(=O)C(=O)O)C(C)COC (stereo not given) | inactive |
| Cc1cc(O)c(C(C)(C)C)cc1C(C)(C)C | inactive |

| SMILES | outcome |
| --- | --- |
| CCCCC(CC)C(=O)OCCOCCOCCOC(=O)C(CC)CCCC (stereo not given) | inactive |
| CCCCCCCC(=O)OCC | inactive |
| FC(F)(F)N1C(F)(F)C(F)(F)OC(F)(F)C1(F)F | inactive |
| CC(=O)OCc1ccccc1 | inactive |
| C=CC(C)(C)O | inactive |
| Cc1cccc(C)n1 | inactive |
| CCN(CC)c1ccc2c(c1)Oc1cc(N(CC)CC)ccc1C21OC(=O)c2ccccc21 | inactive |
| Cn1cccc1 | inactive |
| C=CC(=O)OCC(CO)(COCC(COC(=O)C=C)(COC(=O)C=C)COC(=O)C=C)COC(=O)C=C | inactive |
| CCN(CC)c1ccc(C=O)cc1 | inactive |
| CC(CO)c1ccccc1 (stereo not given) | inactive |
| O=C[C@@H](O)[C@H](O)[C@H](O)CO | inactive |
| CC1=CC2C3C=CC(C3)C2C1C (stereo not given) | inactive |
| CCCCCCCCCCC | inactive |
| C=C(C)C(=O)OCCOc1ccccc1 | inactive |
| OCCNCc1ccccc1 | inactive |
| NCC(F)(F)C(F)(F)C(F)(F)C(F)(F)C(F)(F)C(F)(F)C(F)(F)F | inactive |
| CC(C=O)Cc1ccc(C(C)(C)C)cc1 (stereo not given) | inactive |
| CCCCCCCC(=O)OCCCCCC | inactive |
| C[C@H]1O[C@@H](O[C@H]2[C@@H](O)C[C@H](O[C@H]3[C@@H](O)C[C@H](O[C@H]4CC[C@@]5(C)[C@H](CC[C@@H]6[C@@H]5C[C@@H](O)[C@]5(C)[C@@H](C7=CC(=O)OC7)CC[C@]65O)C4)O[C@@H]3C)O[C@@H]2C)C[C@H](O)[C@@H]1O | inactive |
